# Compound activity deposited in PubChem BioAssay by National Center for Advancing Translational Sciences (NCATS).
# In the library only some 19% were active in any assay of this set; here they are far more common.
# HT1080 IDH1KD tx: kills HT-1080 cells with IDH1 knockdown. actives 2% (n = 360,000). HT-1080 IDH1 knockdown viability, ATP luminescence, 48 h. Potency, µM (doses to about 46.1 µM), for the others: at the highest dose activity, negative = toxicity, actives largely listed as cytotoxic. AID 686971;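 also: potency is read from the fitted curve at half-maximal effect; 0% = DMSO wells and -100% = cell-free medium wells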
#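 HT-1080-IDH1KD cells (IDH1 knocked down), 750/well in RPMI with 5% FBS, treated with compound 48 h at 37 degrees C. Viability by CellTiter-Glo luminescence, normalised to DMSO and no-cell wells; concentration-response curves classed.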
# DT40 TDP1 no CPT: qHTS for Inhibitors of human tyrosyl-DNA phosphodiesterase 1 (TDP1): qHTS in cells in absence of CPT; actives 15% (n = 420,000); DT40 Tdp1-/- hTDP1 cells, no CPT, ATP luminescence, 48 h; Potency, µM (series often up to 46.2 µM), for the others: at the highest dose activity change, negative = growth inhibition, actives largely listed as inhibitors; also: potency is read from the fitted curve at half-maximal effect; nearly all actives have a fitted effect of over 55% in size
#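 Readout: luminescence from CellTiter-Glo after 30 min in the dark at RT. Cells: DT40 Tdp1-/- with stable hTDP1, 400/well. Exposure: compounds alone, ≥48 hr, 37 °C.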
# ELG1 DNA repair: blocks ELG1-dependent DNA repair in HEK293T cells | Potency, µM (top dose mostly 46.1 µM), for the others: top-dose activity change, negative = inhibition, actives largely listed as inhibitors | HEK293T ELG1-luciferase reporter, luminescence, 16 h; DNA damage induced by 5-fluorouridine | actives 2.3% (n = 330,000); also: potency is read from the fitted curve at half-maximal effect; nearly all actives have a fitted effect of over 55% in size
#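 5-Fluorouridine DNA damage + compound/DMSO, 2,000 cells/well, 16 h, 37 °C/5% CO2. ONE-Glo, 30 min RT, luminescence. Readout = decrease in reporter signal.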
# HT1080NT lethal: kills 2HG-producing HT-1080-NT fibrosarcoma cells; Potency, µM (titrated, usually from 46.1 µM), without a hit: at the top dose activity, negative = less viability, actives largely listed as cytotoxic; actives 1.6% (n = 360,000); AID 686970; HT-1080-NT fibrosarcoma viability, CellTiter-Glo ATP luminescence, 48 h;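 also: NT is the 2HG producing partner of a matched IDH1 knockdown line; potency is read from the fitted curve at half-maximal effect; 0% = DMSO-treated cells and -100% = media-only wells without cells; nearly all actives have a fitted effect of over 55% in size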
#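 Fibrosarcoma NT cells, 750 per well in 5% FBS RPMI, were exposed to compound for 48 hours. Viability: CellTiter-Glo luminescence.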
# TDP1 cell CPT: DT40-hTDP1 cell growth loss with CPT | chicken DT40 Tdp1-/-;hTDP1 cells + 20 nM CPT, ATP luminescence, 48 h | Potency, µM (top dose mostly 46.2 µM), inactives show top-dose activity change, negative = growth inhibition, usual class: inhibitors | actives 12% (n = 420,000) | AID 686979; also: potency is read from the fitted curve at half-maximal effect; nearly all actives have a fitted effect of over 55% in size
#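 Cell growth measured by CellTiter-Glo luminescence after a minimum 48 h, 37 C compound exposure with 20 nM CPT in Tdp1-knockout DT40 cells stably expressing hTDP1, seeded 400/well; qHTS titration format.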
# IL1B secr inh: inflammasome signaling inhibition, IL-1 beta readout | actives 4.7% (n = 360,000) | THP-1 LPS/ATP IL-1B secretion, AlphaLISA, 16 h; stronger effect = lower value | activity change, % at 57.5 µM; in the data active = activity change below about -50%; inconclusive = mostly about -30% to -49%
#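 THP-1 cells pretreated 1 hr with compounds (up to 57.5 uM final), then stimulated with LPS (250 ng/mL final) plus ATP (1.25 mM final); secreted IL-1B measured by AlphaLISA after 16 hr, decreased signal indicating inhibition.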
# * hit, by the source's call; i = inactive; ? = inconclusive; · = no result shown; [ ] = remark or other dose. Unless noted, calls follow the shape of the dose curve; as a rule, active = well fitted curve in the direction sought with a large enough effect; inconclusive = small, poorly fitted or top-dose-only effect, or another doubt; inactive = no such curve, though single readings can be large; an effect the other way counts as inactive or inconclusive. Unless noted, % is scaled to controls: 0 for no effect and ±100 for the full control effect.
SMILES,HT1080 IDH1KD tx,DT40 TDP1 no CPT,ELG1 DNA repair,HT1080NT lethal,TDP1 cell CPT,IL1B secr inh
COCCn1c(=O)cnc2cnc(N3CCNCC3)nc21,·,-12.7%,·,·,14.5%,·
CCOC(=O)CNC(=S)n1ncnc1N,11.4%,?,-1.0%,13.2%,16.4µM*,-12.9
O=C(COCc1cc(-c2ccc(F)cc2)on1)Nc1cc(Cl)cc(Cl)c1,·,?,·,·,-27.1%,·
COc1cccc(CNC(=O)C2CCN(S(=O)(=O)c3cccs3)CC2)c1,?,-10.3%,3.4%,10.6%,8.9%,6.4
COc1ccc2c(c1)CCc1c(C(=O)Nc3ccn(Cc4ccc(C)cc4)n3)noc1-2,-7.9%,?,?,-29.4%[9.24 µM],-29.1%,-8.8
COC(=O)c1c(NC(=O)Cc2cccs2)sc(C(=O)N2CCCCC2)c1C,-28.9%,-23.5%,25.9µM*,-1.8%,?,23.2
Cc1ccc(CNc2ncnc3cc(Cl)ccc23)cc1,23.1µM*,18.4µM*,?,?,25.9µM*,0.7
COc1ccc2c(c1)OC[C@H]1[C@H]2N2C(=O)c3ccc(F)cc3NC(=O)[C@@]2(C)[C@H]1c1ccccc1,?,23.1µM*,·,?,18.4µM*,-54.3*
C=C1C(C2(C)C=CC(=O)C(C)(C)C2CC(=O)OC)CC[C@@]2(C)C(c3ccoc3)OC(=O)C3OC132 (stereo partly specified),·,6.4%,·,·,6.5%,·
CCN(CC)S(=O)(=O)c1ccc(N2CCOCC2)c(NC(=O)COc2ccccc2)c1,-3.2%,?,?,5.0%,?,-2.4
CCn1nc(-c2ccccc2)c(-c2ccccc2)c(C(=O)Nc2nc(C)c(C(C)=O)s2)c1=O,·,1.64µM*,·,·,1.64µM*,·
COc1ccc(-c2csc(NC(=O)CSCC(=O)Nc3cc(C)on3)n2)c(OC)c1,2.2%,?,-9.2%,1.3%,29.1µM*,-8.3
O=C(Nc1ccc(-c2csc(-c3ccccc3)n2)cc1)c1ccccc1Cl,-4.7%,?,5.4%,-25.4%,20.6µM*,-11.0
O=C(Nc1nc2c(s1)CCCC2)c1ccc(Br)o1,-18.2%,14.6µM*,?,-10.0%,?,-18.2
CCCc1cc(=O)[nH]c(SCc2nc(-c3ccccc3F)no2)n1,·,?,·,·,-24.5%,·
COc1cc2c(cc1OC)CN(C(=O)CCOc1ccccc1)CC2,-20.2%,18.4µM*,-22.9%,-15.0%,?,21.8
O=C1c2ccccc2-c2n[nH]c(=O)c3ccc(N4CCCCC4)c1c23,?,9.2µM*,?,?,9.2µM*,-94.3*
CC1CC(C)CN(S(=O)(=O)c2ccccc2[N+](=O)[O-])C1 (stereo unspecified),3.0%,13µM*,-4.6%,10.4%,13µM*,-12.5
O=C1Nc2ccccc2-c2nnnn2C1N1CCC(Cc2ccccc2)CC1 (stereo unspecified),?,18.4µM*,·,-21.9%,?,11.7
O=C(NC1CCCCC1)c1cc([N+](=O)[O-])[nH]n1,-3.8%,18.4µM*,2.7%,-12.2%,?,13.8
COc1cc(NC(=O)CCS(=O)(=O)c2ccc3c(c2)CC(=O)N3C)cc(OC)c1OC,·,-14.2%,·,·,-12.9%,·
CCCn1nc(C(=O)Nc2ccc3c(c2)OCCO3)c2ccccc2c1=O,-2.8%,?,?,-8.0%,?,·
